In the library only some 1.3% were active in any assay of this set; here they are far more common.
PKM2 act = activators of human pyruvate kinase M2; P14618; purified PKM2, Kinase-Glo ATP luminescence, activation; response scale: 0% is enzyme alone, no compound; Potency, µM (doses to about 57.5 µM), for the others: at the top dose activation, usual class: activators; 260,000 tested, 0.34% active; AID 1631; further: potency means the concentration at half of the fitted maximal effect; on the % scale 0 is the no-effect control and ±100 the full control effect; nearly all actives have a fitted effect of over 55% in size
Target sequence (P14618 whole entry, looked up): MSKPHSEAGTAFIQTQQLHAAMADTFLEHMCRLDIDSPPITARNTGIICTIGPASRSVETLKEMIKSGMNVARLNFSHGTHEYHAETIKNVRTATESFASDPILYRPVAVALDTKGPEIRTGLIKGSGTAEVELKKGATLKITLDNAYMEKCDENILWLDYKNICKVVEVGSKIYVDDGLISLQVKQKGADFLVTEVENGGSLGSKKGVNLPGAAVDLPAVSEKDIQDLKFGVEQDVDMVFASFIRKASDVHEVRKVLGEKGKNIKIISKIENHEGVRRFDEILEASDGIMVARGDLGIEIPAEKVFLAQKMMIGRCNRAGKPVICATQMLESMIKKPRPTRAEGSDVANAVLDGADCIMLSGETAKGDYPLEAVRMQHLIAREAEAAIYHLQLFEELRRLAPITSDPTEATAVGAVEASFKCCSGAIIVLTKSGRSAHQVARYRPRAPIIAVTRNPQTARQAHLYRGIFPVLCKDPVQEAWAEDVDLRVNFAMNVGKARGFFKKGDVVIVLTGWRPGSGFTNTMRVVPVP
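Purified hPK-M2 (>95% pure) converted ADP (0.1 mM final) to ATP with 0.5 mM PEP in 50 mM imidazole pH7.2, KCl, MgCl2, Tween 20, BSA; 1 h at room temperature. ATP detected by Kinase-Glo luminescence.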
IL-2 act = IL-2 activation | IL-2 activation reporter assay, cell-based qHTS; stimulated with anti-CD3/CD4/CD28 beads; in transgenic mouse T cells | activation, % (series mostly up to about 46 µM) | AID 652025 | 360,000 tested, 0.065% active; in the data active means activation above about 50%; inconclusive means mostly about 30% to 49%; further: 0% is about no effect
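Unstimulated transgenic mouse T cells; 60-min compound exposure; bead-based TCR/CD4/CD28 stimulation; 18 h culture, 37 degrees C; dual fluorescence (EGFP, DsRed) plate cytometry.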
Anesthetic bind = candidate novel general anesthetic via apoferritin binding. 350,000 tested, 0.074% active. AID 485281. Potency, µM (top dose mostly 77.5 µM), for inactives: at the highest dose activity change, negative = displacement, hits mostly inhibitors. apoferritin/1-aminoanthracene competitive binding, fluorescence. P02791; further: potency means the concentration at half of the fitted maximal effect; on the % scale 0 is the no-effect control and ±100 the full control effect; nearly all actives have a fitted effect of over 20% in size
Target sequence (P02791 2-175 limits assumed): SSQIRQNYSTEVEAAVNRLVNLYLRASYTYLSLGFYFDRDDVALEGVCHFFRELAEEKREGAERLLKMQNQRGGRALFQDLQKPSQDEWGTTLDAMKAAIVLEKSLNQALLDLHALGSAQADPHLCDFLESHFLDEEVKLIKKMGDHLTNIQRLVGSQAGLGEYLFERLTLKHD
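Horse-spleen apoferritin (10 uM) in 50% saturated 1-aminoanthracene in PBS was incubated 10 min at room temperature with compound. Fluorescence (ex 380, em 535 nm) was normalized to free and bound 1-AMA, with concentration-response fitted by a four-parameter Hill equation.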
BRCA1 expr up = activators of BRCA1 expression. MCF7-BRCA1-FFLuc reporter, luminescence, 48 h; response scale: scaled: vehicle 0%, 10 µM genistein 100%. 380,000 tested, 1.1% active. Potency, µM (titrated, usually from 46.1 µM), for inactives: top-dose activation, actives largely listed as activators. AID 624202; further: potency means the concentration at half of the fitted maximal effect; nearly all actives have a fitted effect of over 80% in size
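Reporter cells (MCF7, BRCA1 promoter-firefly luciferase) received library compounds across a concentration series for 48 h. End-point luminescence was measured and concentration-effect curves derived after normalization.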
a7 integrin act = integrin-mediated muscular dystrophy alleviation activation; alpha7betagal myoblasts, beta-gal FDG fluorescence, 48 h; Potency, µM (titrated, usually from 38.3 µM), for inactives: at the highest dose activation, hits mostly activators; 350,000 tested, 0.064% active; AID 624291;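 further: potency means the concentration at half of the fitted maximal effect; 100% = response of the positive control SU9516; nearly all actives have a fitted effect of over 60% in size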
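alpha7betagal+/- myoblasts (passage 13, 250/well) treated 48 h at 37C with compounds at 1:260 dilution of DMSO stock. Lysed, then beta-galactosidase activity read as FDG fluorescence (ex 480/em 540) after 30 min, with pre-read for autofluorescence.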
* = called active by the depositor; ? = inconclusive; . = no result given; [ ] = dose if it differs, or a comment. Unless noted, the call rests on the fitted dose curve; in most records, active means well fitted curve in the direction sought with a large enough effect; inconclusive means small, poorly fitted or top-dose-only effect, or another doubt; inactive means no such curve, though single readings can be large; an effect the other way counts as inactive or inconclusive.

SMILES	PKM2 act	IL-2 act	Anesthetic bind	BRCA1 expr up	a7 integrin act
Cc1ccc(S(=O)(=O)CNC(=S)c2ccc3ccccc3c2)cc1	19%	0	25µM*	27%	13%
CC1CN(C(=O)N2CCC(C(=O)NCc3cccs3)CC2)c2cc(Cl)ccc2O1 (stereo not given)	.	.	-10%	.	.
C(=N\NCc1ccccc1)/c1ccc2nccnc2c1	1%	1	1%	4.5µM*	-7%
O=S(=O)(Nc1cccc(-c2ccc(N3CCCCCC3)nn2)c1)c1ccccc1Cl	.	0	-6%	75%	-16%
COc1cc(-c2coc3cc(O[C@H]4OC(CO)C(O)C(O)C4O)c(OC)c(O)c3c2=O)cc(O)c1OC (stereo not given in full)	.	.	4%	.	.
CC(=O)Cc1nsc(Nc2ccc3c(c2)OCCO3)n1	-3%	0	?	94%	3%
Nc1nc(-c2ccccc2)cn1/N=C/c1ccccc1	25%	0	-9%	?	15%
Cc1c(CN(C)C(=O)c2cc(-c3ccccc3)nc3ccc(Br)cc23)cnn1C	.	.	-12%	.	.
O=C(NC1CCCC1)c1ccc(CS(=O)(=O)Cc2ccccc2F)o1	.	1	-5%	-9%	4.5µM*
Fc1cccc(Cn2ccc(-c3ccc4c(c3)OCO4)n2)c1	0%	0	-12%	10µM*	9%
O=C(Cc1ccc2c(c1)OCCO2)N1CCN(S(=O)(=O)c2cccc(Cl)c2Cl)CC1	2.8µM*	0	1%	-13%	5%
CCOC(=O)c1c(C)c(C(=O)NCCc2ccccc2)c(C)n1C	2%	0	-2%	10µM*	?
CCN(Cc1ccncc1)C(=O)c1cc(COc2ccc(C)c(C)c2)on1	0%	-2	?	2%	0%
Cc1cc2cc(CNC(=O)Nc3ccccc3)ccc2[nH]1	4%	0	-5%	11µM*	-10%
O=C(Cc1ccc2c(c1)OCCO2)N1CCN(S(=O)(=O)c2ccccc2C(F)(F)F)CC1	?	-4	-4%	-25%	?
Cc1cc(C(=O)COC(=O)c2ccc(Cl)c(S(N)(=O)=O)c2)c(C)n1C1CC1	.	-6	.	11µM*	2%
O=C(c1ccc(F)cc1)c1cc2ccccc2o1	-8%	0	-9%	11µM*	-20%
Cc1ccc2nc(SCc3nc4ccccc4c(=O)[nH]3)[nH]c2c1	7%	1	-10%	4µM*	4%
Cc1cccc(OCc2nc(C#N)c(NCCN(C)C)o2)c1	1%	4	-7%	19%	15%
CC(C)n1cc(/C=C/c2cc[n+](C)cc2)c2ccccc21	7%	295*	74%	-41%	-85%
CCOC(=O)c1ccc(COC(=O)c2ccc3c(c2)-c2ccccc2C3=O)cc1	1%	14	-9%	-21%	8%
Cn1c2ccccc2c(=O)c2ccc(C#CC3(N)CCCCC3)cc21	-5%	0	48%	5.6µM*	-2%
C/C=C\C[C@H](C)[C@H](O)[C@H]1C(=O)N[C@@H](CC)C(=O)N(C)CC(=O)N(C)[C@@H](CC(C)C)C(=O)N[C@@H](C(C)C)C(=O)N(C)[C@@H](CC(C)C)C(=O)N[C@@H](C)C(=O)N[C@@H](C)C(=O)N(C)[C@@H](CC(C)C)C(=O)N(C)[C@@H](CC(C)C)C(=O)N(C)[C@@H](C(C)C)C(=O)N1C	.	.	-11%[29.3 µM]	.	.
O=C(NCc1ccc2c(c1)OCO2)Nc1ccc(F)cc1	0%	0	-4%	10µM*	-6%
Cc1ccc(CNc2nc3ccccc3n2C)o1	0%[11.5 µM]	2	-7%	4µM*	28%
SMILES	PKM2 act	IL-2 act	Anesthetic bind	BRCA1 expr up	a7 integrin act
CCN(C(=O)c1ccccc1F)c1nc(-c2ccc(OC)cc2)cs1	-7%	0	6%	7.9µM*	-28%
CC(=O)c1cccc(NC(=O)NC2CCCc3ccccc32)c1 (stereo not given)	-1%	0	?	-4%	27%
O=C(NCc1ccccn1)Nc1ccc(Br)cc1Cl	5%	1	-10%	11µM*	-15%
COC(=O)C(Cc1ccc(OC(=O)c2ccc(C(F)(F)F)cc2)cc1)N1Cc2ccccc2C1=O (stereo not given)	0%	-3	?	11µM*	-44%
COC(=O)c1ccc(OCC(O)Cn2nnc3ccccc32)cc1 (stereo not given)	0%	0	-16%	11µM*	18%
Cc1ccc(NC(=O)C2=NNC(=O)CC2)cc1F	-6%	0	-4%	0%	?
Nc1nc(-c2ccccc2)cn1N	28µM*	0	-1%	-6%	13%
COc1cccc(NS(=O)(=O)c2ccc3c(c2)n(C)c(=O)n3C)c1	.	.	6%	.	.
COc1ccc2sc3ccccc3c(=O)c2c1	-4%	-1	155%	5.6µM*	-11%
O=C(c1ccc(Cn2cc(Cl)cn2)cc1)N1CCN(c2ccccc2)CC1	16µM*	-4	?	-2%	22%
CC(=O)Nc1ccc(S(=O)(=O)O)c2cc(S(=O)(=O)O)c(N=Nc3ccc(N=Nc4ccc(S(=O)(=O)O)cc4)c4ccc(S(=O)(=O)O)cc34)c(O)c12	.	.	.	-42%	.
C=CCn1c(=O)/c(=C\c2ccsc2)s/c1=C(/C#N)C(=O)NCCN1CCOCC1	-5%	0	3%	7%	-27%
Cc1ccc(C(=O)O/N=C(\N)c2cccnc2)cc1[N+](=O)[O-]	-2%	0	-6%	11µM*	4%
O=C(COc1ccccc1)N1CCN(S(=O)(=O)c2ccc(Br)cc2)CC1	.	0	-7%	-6%	14%
Cc1ccc(-n2ncc3c(NCc4cccnc4)ncnc32)c(C)c1	-5%	-2	1%	-33%	-37%
O=C(Nc1ccccc1)OCc1cc(-c2ccccc2Cl)on1	-3%	0	?	8.9µM*	11%
O=C(/C=C/c1ccc(OCCCF)cc1)N1CCOCC1	.	-1	2%	10µM*	-21%
